Reference: PubChem BioAssay (NCATS)
Records with an inconclusive call do not appear. A number with no mark means an inactive call. Activity calls are given as the source filed them. Calls come from the whole dose curve; as a rule, active = well fitted inhibition curve with a large enough effect; inconclusive = small, poorly fitted or top-dose-only effect; inactive = flat fitted curve, though single readings scatter.
Potency is the fitted concentration of half-maximal effect.

These molecules were tested on PC49 (assay: qHTS profiling for inhibitors of Plasmodium falciparum proliferation (AID 504749; note: nearly all actives have a fitted effect of over 60% in size;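 for activity, negative = inhibition: 0% = DMSO vehicle and full inhibition = artemisinin control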)). Conditions: P. falciparum in erythrocytes, SYBR Green DNA, 72 h; series mostly up to 28.7 µM; activity, negative = inhibition: at the top concentration.
Summary of the method: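 SYBR Green fluorescence (ex 485 nm, em 535 nm) reports parasite DNA after 72 h compound exposure of infected red cells at 0.3% parasitemia, 2.5% hematocrit; signal normalized to 0.29 uM artemisinin and vehicle wells.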
With `CO[C@H](C(=O)[C@@H](O)[C@@H](C)O)C1Cc2cc3cc(O[C@H]4C[C@@H](O[C@H]5C[C@@H](O)[C@H](O)[C@@H](C)O5)[C@@H](O)[C@@H](C)O4)c(C)c(O)c3c(O)c2C(=O)[C@H]1O[C@H]1C[C@@H](O[C@H]2C[C@@H](O[C@H]3C[C@](C)(O)[C@H](O)[C@@H](C)O3)[C@H](O)[C@@H](C)O2)[C@H](O)[C@@H](C)O1` (some centres not stated) the Potency was 708 nM (active). `O=C(O)c1cc(O)c2c(c1)[O][Bi][O]2` was tested, and the “activity, negative = inhibition” value was 15.3%. For `NC(=O)c1ncn(C2OC(CO)C(O)C2O)n1` (configuration not stated), the “activity, negative = inhibition” value was 6.93%. `CC[N+](C)(C)Cc1ccccc1Br` was tested, and the “activity, negative = inhibition” value was 1.41% [at 12.8 µM]. `Nc1ncnc2c1ncn2[C@@H]1O[C@H](COP(=O)(O)OP(=O)(O)OP(=O)(O)O)[C@@H](O)[C@H]1O` was tested, and the “activity, negative = inhibition” value was 4.61%. With `CCCCCCCCCCCCCCCC(=O)OCC(COC(=O)CCCCCCCCCCCCCCC)OC(=O)CCCCCCCCCCCCCCC` the “activity, negative = inhibition” value was 3.73%. In the case of `CCCC(=O)O[C@]1(C(=O)CCl)[C@H](C)C[C@@H]2[C@H]3CCC4=CC(=O)C=C[C@]4(C)[C@@]3(F)C(=O)C[C@@]21C`, the Potency is reported as 10000 nM (active). With `CC(C)(C)C(=O)OCOC(=O)[C@@H]1N2C(=O)[C@@H](N=CN3CCCCCC3)[C@H]2SC1(C)C` the “activity, negative = inhibition” value was 4.82% [at 12.8 µM]. For `Cc1ccccc1OCC(O)CNCCOc1ccc(C(N)=O)cc1` (configuration not stated), the “activity, negative = inhibition” value was 3.74%. For `CCCCC/C=C\C/C=C\CCCCCCCC(=O)O`, the “activity, negative = inhibition” value was -0.172%. `C[C@@H]1CCC2[C@@H](C)[C@@H](O)O[C@@H]3O[C@@]4(C)CC[C@@H]1[C@@]23OO4` (some centres not stated) was tested, and the Potency was 0.3 nM (active). For `Nc1c(N=Nc2ccc(-c3ccc(N=Nc4cc(S(=O)(=O)O)c5ccccc5c4N)cc3)cc2)cc(S(=O)(=O)O)c2ccccc12`, the “activity, negative = inhibition” value was 7.97%. For `CC1(C)S[C@@H]2[C@H](NC(=O)[C@@H](NC(=O)N3CCNC3=O)c3ccccc3)C(=O)N2[C@H]1C(=O)O`, the “activity, negative = inhibition” value was 17.3% [at 12.8 µM]. For `COCC(=O)Nc1cc(Sc2ccccc2)ccc1N=C(NC(=O)OC)NC(=O)OC`, the “activity, negative = inhibition” value was 4.95%. In the case of `CC(O)CO` (configuration not stated), the “activity, negative = inhibition” value is reported as 8.23%. For `COC(=O)CCC(=O)CN`, the “activity, negative = inhibition” value was 5.45%. In the case of `CC1=C(/C=C/C(C)=C/C=C/C(C)=C/C=C/C=C(C)/C=C/C=C(C)/C=C/C2=C(C)CCCC2(C)C)C(C)(C)CCC1`, the “activity, negative = inhibition” value is reported as 10.7%. In the case of `CN=C(NC#N)Nc1ccc(C2=NNC(=O)C[C@@H]2C)cc1`, the “activity, negative = inhibition” value is reported as 11.8%. With `C[C@H]1C[C@H]2[C@@H]3CCC4=CC(=O)C=C[C@]4(C)[C@@]3(F)[C@@H](O)C[C@]2(C)[C@@]1(O)C(=O)CO` the “activity, negative = inhibition” value was 6.78%. With `O=C1C(=O)c2ncccc2-c2cccnc21` the Potency was 3550 nM (active). With `COC(C(=O)C(O)C(C)O)C1Cc2cc3cc(OC4CC(OC5CC(O)C(O)C(C)O5)C(O)C(C)O4)c(C)c(O)c3c(O)c2C(=O)C1OC1CC(OC2CC(OC3CC(C)(O)C(O)C(C)O3)C(O)C(C)O2)C(O)C(C)O1` (configuration not stated) the “activity, negative = inhibition” value was -112%. With `CCCCCCC(O)C/C=C/CCCCCCCC(=O)O` (configuration not stated) the “activity, negative = inhibition” value was 1.63%. `CCCCCC(CC)COC(=O)CC(C(=O)OCC(CC)CCCC)S(=O)(=O)O` (configuration not stated) was tested, and the “activity, negative = inhibition” value was -5.21%. In the case of `C[C@]12CCC(=O)C=C1CC[C@@H]1[C@@H]2[C@@H](O)C[C@@]2(C)[C@H]1CC[C@]2(O)C(=O)COP(=O)(O)O`, the “activity, negative = inhibition” value is reported as 10.2%. In the case of `Cc1cc(C(=O)NNCc2ccccc2)no1`, the “activity, negative = inhibition” value is reported as 5.61% [at 12.8 µM]. With `O=C(O)CCC(=O)C(=O)O` the “activity, negative = inhibition” value was 17.4%. `Cc1cn([C@H]2C[C@H](O)[C@@H](CO)O2)c(=O)[nH]c1=O` was tested, and the “activity, negative = inhibition” value was 1.62%.
